High-throughput results from PubChem BioAssay.
LEDGF integ inh = blocks HIV-1 LEDGF/p75-dependent DNA integration; inhibition, % at 3.7 µM; 0.64% of 370,000 active; TR-FRET IN-LEDGF/p75 DNA integration, Eu/Cy5;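 active = inhibition above the screen-wide mean plus 3 SD, cut at about 13% in these data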;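 also: signal is the Cy5 over europium emission ratio at 671 and 618 nm; 0% = plate median of compound wells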
PLC-gamma1 inh = PLC-gamma1 (human) inhibition, primary screen; purified PLC-gamma1, fluorogenic substrate, fluorescence; AID 720700; P19174; 0.84% of 370,000 active; inhibition, % at 12.2 µM; in the data active = inhibition above about 9.5%
PLC-beta3 inh = PLC-beta3 (human) inhibition, primary screen. Purified PLC-beta3, fluorogenic substrate, fluorescence. inhibition, % at 12.2 µM. 0.18% of 370,000 active. Q01970; in the data active = inhibition above about 11%;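 also: 0% = median of compound wells on plate and 100% = full blocker control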
Target sequence (Q01970 whole entry, looked up): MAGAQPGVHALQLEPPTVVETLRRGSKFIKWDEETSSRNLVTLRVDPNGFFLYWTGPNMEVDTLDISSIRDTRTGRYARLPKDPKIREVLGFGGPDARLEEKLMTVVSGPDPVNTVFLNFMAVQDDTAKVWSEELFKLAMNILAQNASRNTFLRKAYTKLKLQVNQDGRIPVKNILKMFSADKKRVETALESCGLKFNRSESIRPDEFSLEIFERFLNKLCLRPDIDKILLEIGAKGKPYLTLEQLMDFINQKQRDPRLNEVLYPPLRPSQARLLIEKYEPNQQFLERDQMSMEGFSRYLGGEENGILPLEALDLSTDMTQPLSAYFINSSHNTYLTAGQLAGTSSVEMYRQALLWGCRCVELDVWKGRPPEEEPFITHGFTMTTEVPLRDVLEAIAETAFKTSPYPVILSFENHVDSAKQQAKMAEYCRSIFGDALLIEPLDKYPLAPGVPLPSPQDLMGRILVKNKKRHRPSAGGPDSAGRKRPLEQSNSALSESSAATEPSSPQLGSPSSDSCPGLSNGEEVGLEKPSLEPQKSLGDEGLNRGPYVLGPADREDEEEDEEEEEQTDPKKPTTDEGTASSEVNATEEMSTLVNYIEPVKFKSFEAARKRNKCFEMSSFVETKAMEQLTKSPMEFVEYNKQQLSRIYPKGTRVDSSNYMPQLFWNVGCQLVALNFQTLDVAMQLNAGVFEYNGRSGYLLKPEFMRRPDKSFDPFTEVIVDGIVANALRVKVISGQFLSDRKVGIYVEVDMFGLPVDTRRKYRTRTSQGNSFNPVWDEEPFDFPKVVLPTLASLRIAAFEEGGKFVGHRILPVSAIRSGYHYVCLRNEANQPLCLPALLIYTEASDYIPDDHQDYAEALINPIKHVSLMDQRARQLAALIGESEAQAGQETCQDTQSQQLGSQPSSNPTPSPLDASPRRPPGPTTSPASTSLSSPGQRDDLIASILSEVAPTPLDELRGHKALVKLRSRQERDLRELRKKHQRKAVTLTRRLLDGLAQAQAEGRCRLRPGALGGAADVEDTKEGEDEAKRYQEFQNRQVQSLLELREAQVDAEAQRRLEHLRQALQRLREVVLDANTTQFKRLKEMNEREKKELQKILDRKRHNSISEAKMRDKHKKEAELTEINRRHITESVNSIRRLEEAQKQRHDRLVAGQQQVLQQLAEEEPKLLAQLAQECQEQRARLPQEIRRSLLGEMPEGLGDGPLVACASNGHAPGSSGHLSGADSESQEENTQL
UHRF1 binding = blocks human UHRF1 binding to methylated DNA; inhibition, % at 4.4 µM; 0.75% of 370,000 active; AID 687016; Q96T88; UHRF1 binding to methylated oligo, TR-FRET; in the data active = inhibition above about 21%;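 also: UHRF1 SRA domain binding a hemimethylated CpG hairpin DNA probe; 0% = median of test compound wells and 100% = reference inhibitor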
MBD2 DNA inh = blocks human MBD2 binding to methylated DNA; AID 686964; TR-FRET, MBD2 binding to methylated oligonucleotide; inhibition, % at 4.4 µM; 0.31% of 370,000 active; Q9UBB5; in the data active = inhibition above about 13%
* hit, by the source's call; ! = not active in a repeat. The list is not random: actives were taken first. Their share in the collection is about 2.3%.

Screening COc1ccccc1Cc1c(C(C)(C)C)nc2c(C)cc(Br)cn12 returned LEDGF integ inh 0, PLC-gamma1 inh -34, PLC-beta3 inh -44, UHRF1 binding 23* and MBD2 DNA inh 2.
O=C(N/N=C/c1ccco1)C1CC1(c1ccccc1)c1ccccc1 (configuration not stated) was read as LEDGF integ inh -4, PLC-gamma1 inh 0, PLC-beta3 inh 0, UHRF1 binding -1 and MBD2 DNA inh -2.
For CCCCc1c(-c2ccccc2OC)ncn1CCc1cccc(F)c1 the results were LEDGF integ inh 2, PLC-gamma1 inh 3, PLC-beta3 inh -1, UHRF1 binding 56* and MBD2 DNA inh 2.
`COc1cccc(C(=O)NCCN2CCOCC2)c1` gave LEDGF integ inh 2, PLC-gamma1 inh 2, PLC-beta3 inh 1, UHRF1 binding -1 and MBD2 DNA inh -6.
Screening O=C(Nc1ccc(OC(F)F)cc1)c1ncc(Cl)c(Cl)c1Cl returned LEDGF integ inh -5, PLC-gamma1 inh 2, PLC-beta3 inh -8, UHRF1 binding 24* and MBD2 DNA inh 13.
Screening O=C(C1=C(O)C(=O)N(CCOCCO)C1c1cccs1)c1cccs1 (configuration not stated) returned LEDGF integ inh 2, PLC-gamma1 inh 0, PLC-beta3 inh -1, UHRF1 binding 56* and MBD2 DNA inh 6.
For O=C1CC(c2ccccc2)CC(O)=C1C=NC1CCCC1 (configuration not stated) the results were LEDGF integ inh -7, PLC-gamma1 inh -4, PLC-beta3 inh -1, UHRF1 binding 48* and MBD2 DNA inh 1.
`COc1ccc(Cl)cc1Cn1c(C)c(C(=O)NCc2ccc3c(c2)OCCO3)sc1=O` gave LEDGF integ inh 2, PLC-gamma1 inh 1, PLC-beta3 inh -1, UHRF1 binding 43* and MBD2 DNA inh -4.
For CN(C)c1ccccc1-c1cc(NC=O)c2ncc(-c3cccc(C(F)(F)F)c3)n2c1 the results were LEDGF integ inh 0, PLC-gamma1 inh inactive, PLC-beta3 inh inactive, UHRF1 binding 14 and MBD2 DNA inh 42*.
For Cc1ccc(CNC(=O)OC(C)(C)C)c(/C=C/S(=O)(=O)NCc2ccc(F)cc2)c1 the results were LEDGF integ inh 7, PLC-gamma1 inh 4, PLC-beta3 inh 3, UHRF1 binding -1 and MBD2 DNA inh 2.
For O=C(Nc1ccccc1)c1ccc[n+](Cc2ccc([N+](=O)[O-])cc2)c1 the results were LEDGF integ inh 4, PLC-gamma1 inh 1, PLC-beta3 inh 3, UHRF1 binding 69* and MBD2 DNA inh -1.
Screening O=C(N/N=C/c1ccc(OC(F)F)cc1)c1ccc(CSc2nc3ccccc3[nH]2)cc1 returned LEDGF integ inh -1, PLC-gamma1 inh -1, PLC-beta3 inh 0, UHRF1 binding 25* and MBD2 DNA inh 13.
COc1cc2c(cc1NC(=O)COc1ccccc1OC)oc1ccccc12 was read as LEDGF integ inh -1, PLC-gamma1 inh 1, PLC-beta3 inh 2, UHRF1 binding 14 and MBD2 DNA inh 0.
Cn1nc([N+](=O)[O-])nc1S(C)(=O)=O was read as LEDGF integ inh 9, PLC-gamma1 inh 47*, PLC-beta3 inh 3, UHRF1 binding 6 and MBD2 DNA inh 1.
Screening CC(C)CNC(=O)OCc1cn(Cc2ccccc2Cl)nn1 returned LEDGF integ inh 1, PLC-gamma1 inh 2, PLC-beta3 inh 1, UHRF1 binding -1 and MBD2 DNA inh 3.
For O=C(NCCN1CCCCC1)Nc1ccccc1F the results were LEDGF integ inh -2, PLC-gamma1 inh -1, PLC-beta3 inh -5, UHRF1 binding -1 and MBD2 DNA inh -2.
O=C(CCCN1C(=O)/C(=C\c2ccco2)SC1=S)Nc1ccc2ccccc2c1 was read as LEDGF integ inh 1, PLC-gamma1 inh 2, PLC-beta3 inh -2, UHRF1 binding 0 and MBD2 DNA inh 2.
C=CCOC/C=C/C#CCN(Cc1ccc(OC)cc1OC)C(=O)Nc1ccccc1 was read as LEDGF integ inh -2, PLC-gamma1 inh 1, PLC-beta3 inh 1, UHRF1 binding -2 and MBD2 DNA inh 0.
COC(=O)c1ccc2nc(-c3ccc(C#N)cc3)c(Cc3ccsc3)n2c1 was read as LEDGF integ inh 0, PLC-gamma1 inh -47, PLC-beta3 inh -64, UHRF1 binding 22* and MBD2 DNA inh 5.
`C#CCCCN([C@@H](CC(C)C)C(=O)OC)S(=O)(=O)c1ccc(F)cc1Br` gave LEDGF integ inh 4, PLC-gamma1 inh -2, PLC-beta3 inh 0, UHRF1 binding 0 and MBD2 DNA inh -7.
Screening COc1ccc2c(c1)CNC2CS(=O)(=O)NCC(C)C (configuration not stated) returned LEDGF integ inh 8, PLC-gamma1 inh -33, PLC-beta3 inh -44, UHRF1 binding -4 and MBD2 DNA inh -2.
For Cc1cc(CN2CCCC(CO)(Cc3cccc(Cl)c3)C2)n[nH]1 (configuration not stated) the results were LEDGF integ inh 4, PLC-gamma1 inh 2, PLC-beta3 inh 0, UHRF1 binding 24* and MBD2 DNA inh 3.
Screening CNC(=O)c1sc(-c2ccccc2)nc1C returned LEDGF integ inh -1, PLC-gamma1 inh 2, PLC-beta3 inh 3, UHRF1 binding 33* and MBD2 DNA inh 0.
Screening COC(=O)c1cc(-c2cc(F)cc(OC)c2)c(=O)n2c1CCC2 returned LEDGF integ inh 7, PLC-gamma1 inh 7, PLC-beta3 inh -1, UHRF1 binding -2 and MBD2 DNA inh -2.
CN(C)S(=O)(=O)N1CCN(CC(=O)Nc2ccc(Br)cc2)CC1 was read as LEDGF integ inh -6, PLC-gamma1 inh -1, PLC-beta3 inh -6, UHRF1 binding 22* and MBD2 DNA inh 5.
COc1ccc(CN(CC#Cc2ccc(C)cc2)C(N)=NC(=O)CCc2ccccc2)c(OC)c1 was read as LEDGF integ inh 0, PLC-gamma1 inh -1, PLC-beta3 inh -6, UHRF1 binding -1 and MBD2 DNA inh -3.
`Clc1cccc(Cl)c1/C=N\Nc1nccs1` gave LEDGF integ inh -1, PLC-gamma1 inh -14, PLC-beta3 inh -17, UHRF1 binding -2 and MBD2 DNA inh 2.
N#Cc1c(NC(=O)c2ccccc2Cl)n(Cc2ccccc2)c2nc3ccccc3nc12 was read as LEDGF integ inh 16*, PLC-gamma1 inh -227, PLC-beta3 inh -251, UHRF1 binding 10 and MBD2 DNA inh 1.
